We go through seven molecules from PubChem BioAssay (Tox21).

Assay [1] is described as follows: qHTS assay to identify small molecule agonists of the hypoxia (HIF-1) signaling pathway - cell viability counter screen (AID 1224844; calls by dose curve; note: nearly all actives have a fitted effect of over 50% in size). In outline: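 Luminescent ATP content (CellTiter-Glo, 30 min, room temperature) served as the viability measure in HRE-bla ME-180 cells exposed to compounds for 17 hrs in low-serum medium (0.5% dialyzed FBS).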
On the technique in general: Quantitative high-throughput screening tests each substance at several concentrations.

A short description of assay [2]: qHTS assay to identify small molecule agonists of H2AX (AID 1224845; active = well fitted activation curve with a large enough effect in the signal ratio in the repeat runs, not every such curve was filed as active; the % refers to the signal ratio). In outline: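 Wild-type CHO-K1 cells plated overnight, then exposed 3 hr at 37C to compounds at 15 concentrations (0.76% DMSO). Lysed, then HTRF anti-pH2AX(S139)-cryptate/anti-H2AX-d2 detection after 24 hr at room temperature; emissions 665 and 620 nm.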
The nature of assay [3]: qHTS assay to identify small molecule agonists of the hypoxia (HIF-1) signaling pathway (AID 1224846; active = well fitted activation curve with a large enough effect in the signal ratio in the repeat runs, not every such curve was filed as active; the % refers to the signal ratio). In outline:
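Measured by blue/green FRET after loading CCF4-AM: beta-lactamase expressed from a hypoxia response element in ME-180 cells. Test agents were delivered in DMSO and left 17 hrs; cells had been plated 5 hrs earlier in low-serum (0.5% dialyzed FBS) medium.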

Assay [4] is described as follows: qHTS assay to identify small molecule agonists of H2AX - cell viability counter screen (AID 1224847; calls by dose curve; note: top concentration of the series differs between compounds; nearly all actives have a fitted effect of over 30% in size). In outline:
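For this counter screen, overnight-attached CHO-K1 cells received test compounds (15 concentrations, 0.76% DMSO final); 3 hr later at 37C, CellTiter-Glo reagent was added and luminescence recorded after 30 min at room temperature.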

A short description of assay [5]: qHTS assay to identify small molecule antagonists of the estrogen related receptor (ERR) signaling pathway from Tox21 library (AID 1224848). Note: nearly all actives have a fitted effect of over 50% in size. Note: potency is the fitted concentration of half-maximal effect. In outline:
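Screening used an ERR reporter line supplied by NTP, exposed for 18 h at 37 C to library compounds delivered in DMSO. Signal was luciferase luminescence developed with ONE-Glo at room temperature for 30 min.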

Assay [6] can be described thus: qHTS assay to identify small molecule agonists of the estrogen related receptor (ERR) signaling pathway from Tox21 library (AID 1224849; calls by dose curve; note: nearly all actives have a fitted effect of over 15% in size). Conditions: ERR reporter cell line, ONE-Glo luciferase, 18 h; at 92.4 µM (top of the series) unless noted. In outline:
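We plated ERR reporter cells, waited 6 h, added compounds in DMSO by pin tool and incubated them 18 h at 37 C. ONE-Glo was then added and luminescence read after 30 min.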

A short description of assay [7]: qHTS RealTime-Glo MT Cell Viability Assay in HepG2 cells - 24 hour (AID 1224867). Note: nearly all actives have a fitted effect of over 50% in size. In outline: (§1)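 HepG2 suspension premixed with RealTime-Glo reagents is plated at 600 cells per well and left 5 h at 37 C/5% CO2. Compounds in DMSO then go in, and bioluminescence reflecting viable cell number is recorded over 40 h.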
The nature of assay [8]: qHTS RealTime-Glo MT Cell Viability Assay in HEK293 cells - 32 hour (AID 1224868). Note: top concentration of the series differs between compounds; nearly all actives have a fitted effect of over 50% in size. In outline:
(§2)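 Reads taken at 0, 8, 16, 24, 32 and 40 h from the same wells. HEK293 cells (600/well) carried RealTime-Glo reagents from seeding, with compound added after a 5 h settle at 37 C.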

The nature of assay [9]: A CellTox Green Cytotoxicity Assay to monitor cytotoxicity in HEK293 cells - 0 hour (AID 1224869). Note: nearly all actives have a fitted effect of over 50% in size. In outline:
(§3)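 Each value comes from one timepoint of a single continuous run in which HEK293 cells with CellTox Green were exposed to compound for up to 40 h at 37 C, dye fluorescence rising with cell death.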

Assay [10] is described as follows: qHTS RealTime-Glo MT Cell Viability Assay in HepG2 cells - 40 hour (AID 1224870). Note: nearly all actives have a fitted effect of over 50% in size. In outline:
(§4)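 HepG2 cells mixed with RealTime-Glo MT reagents (NanoLuc plus cell-permeant prosubstrate) were seeded at 600 cells/well, incubated 5 h at 37 C/5% CO2, then pinned with compounds in DMSO; nonlytic luminescence tracked viability during 40 h treatment.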

The nature of assay [11]: A CellTox Green Cytotoxicity Assay to monitor cytotoxicity in HEK293 cells - 40 hour (AID 1224871). Note: nearly all actives have a fitted effect of over 45% in size. Note: potency is the fitted concentration of half-maximal effect. In outline:
as §3

A short description of assay [12]: qHTS RealTime-Glo MT Cell Viability Assay in HepG2 cells - 8 hour (AID 1224873). Note: nearly all actives have a fitted effect of over 55% in size. In outline: as §4
Assay [13] in a line: qHTS RealTime-Glo MT Cell Viability Assay in HEK293 cells - 40 hour (AID 1224874). Note: nearly all actives have a fitted effect of over 50% in size. Note: potency is the fitted concentration of half-maximal effect. To be noted: RealTime-Glo luminescence; max response: hits give low values. In outline: (§5)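 qHTS format; HEK293 cells with NanoLuc/prosubstrate reagent, 37 C/5% CO2 for 5 h pre-dosing; compounds 23 nL in DMSO; luminescence at each time point reflects viable cells.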
The nature of assay [14]: A CellTox Green Cytotoxicity Assay to monitor cytotoxicity in HEK293 cells - 24 hour (AID 1224875). Note: nearly all actives have a fitted effect of over 45% in size. Note: potency is the fitted concentration of half-maximal effect. In outline:
as §3

Assay [15] is described as follows: A CellTox Green Cytotoxicity Assay to monitor cytotoxicity in HepG2 cells - 16 hour (AID 1224876). Note: nearly all actives have a fitted effect of over 45% in size. In outline:
(§6)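 Continuous culture of HepG2 cells with a membrane-impermeant DNA dye; rising fluorescence marks dead cells. Compound exposure lasted up to 40 h at 37 C, with reads every 8 h from 0 h.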

The nature of assay [16]: qHTS RealTime-Glo MT Cell Viability Assay in HepG2 cells - 32 hour (AID 1224877). Note: nearly all actives have a fitted effect of over 55% in size. In outline:
as §1

The nature of assay [17]: A CellTox Green Cytotoxicity Assay to monitor cytotoxicity in HepG2 cells - 24 hour (AID 1224878). Note: nearly all actives have a fitted effect of over 45% in size. In outline:
as §6

Assay [18] is described as follows: A CellTox Green Cytotoxicity Assay to monitor cytotoxicity in HepG2 cells - 40 hour (AID 1224879). Note: nearly all actives have a fitted effect of over 40% in size. In outline: as §6
Assay [19] can be described thus: qHTS RealTime-Glo MT Cell Viability Assay in HEK293 cells - 0 hour (AID 1224880). Note: nearly all actives have a fitted effect of over 45% in size. Note: potency is the fitted concentration of half-maximal effect. In outline: as §5
Assay [20] in a line: qHTS RealTime-Glo MT Cell Viability Assay in HEK293 cells - 16 hour (AID 1224872). In outline:
as §2

Values without a mark were called inactive. Records with an inconclusive call do not appear. Activity calls are given as the source filed them. Unless noted, calls come from the whole dose curve; as a rule, active = well fitted curve in the direction sought with a large enough effect in the repeat runs; inconclusive = weak or mixed curves; inactive = no such curve, though single readings can be large; an effect the other way counts as inactive or inconclusive.
% is set by controls: 0 for no effect and ±100 for the full control effect.

Turning to `Nc1nc(N)c(-c2ccccc2)s1`, the Potency result in assay [1], in [2], in assay [4], in assay [5], in assay [7] and in [8] was “inactive” each time. The Potency entry in [9], in [10], in assay [11], in assay [12], in assay [14] and in assay [15] was “inactive” in each case. Besides, the Potency entry in assay [16], in assay [17], in assay [18] and in assay [19] was “inactive” throughout. In assay [3], the molecule was called inactive. Further, the activity change, positive = activation in assay [6] is 3.26% [at 42.5 µM]. Further, the max response in assay [13] is 5.71%.

Turning to `CC(=O)/C(C)=C/C1C(C)=CCCC1(C)C` (configuration not stated), the Potency result in assay [1], in [2], in [4], in assay [5], in assay [7] and in assay [8] was “inactive” throughout. The Potency entry in assay [9], in assay [10], in assay [20], in assay [12], in [15] and in assay [16] was “inactive” each time. Also, the Potency entry in assay [19] is “inactive”. Moreover, the outcome in [3] was inactive. Further, the activity change, positive = activation in assay [6] was 5.66%. The Potency in [11] and in [14] was 17.4 µM (active) throughout. The max response in assay [13] is -10.3%.

For `Cc1cc(NC(=O)C(=O)O)cc(C)c1Oc1ccc(O)c2c1CCC2`, the Potency entry in assay [1], in [2], in assay [4], in [5], in [7] and in assay [8] was “inactive” in each case. Also, the Potency result in assay [9], in [10], in [11], in [20], in [12] and in assay [14] was “inactive” throughout. Also, the Potency entry in [15], in assay [16], in assay [17], in [18] and in [19] was “inactive” in each case. Moreover, in assay [3], the molecule was called inactive. The activity change, positive = activation in assay [6] was 1.77%. For the same molecule, the max response in assay [13] was -8.77%.

As to `CCN(CC)CCOC(=O)C1(c2ccccc2)CCCC1`, the Potency result in [1], in [2], in assay [4], in [5], in [7] and in [9] was “inactive” throughout. Moreover, the Potency entry in assay [10], in assay [11], in assay [20], in assay [12], in [14] and in assay [15] was “inactive” each time. Moreover, the Potency result in [16], in [17] and in [19] was “inactive” throughout. Also, in assay [3], the outcome was inactive. For the same molecule, the activity change, positive = activation in [6] is 0.628% [at 42.5 µM]. In addition, the max response in assay [13] is -9.49%.

Take `CCCCCCCCC(CO)CCCCCC` (configuration not stated): the Potency entry in assay [1], in assay [2], in [4], in assay [5], in assay [7] and in assay [8] was “inactive” throughout. Moreover, the Potency entry in [9], in [10], in [11], in assay [20], in assay [12] and in assay [14] was “inactive” in each case. Also, the Potency result in assay [15], in assay [16], in [17], in [18] and in [19] was “inactive” throughout. Besides, in assay [3], the result was inactive. Moreover, in assay [6], the activity change, positive = activation is 4.04%. Further, in assay [13], the max response was 1.58%.

For `C1=Cc2ccccc2C1`, the Potency entry in [1], in assay [2], in [4], in [5], in [7] and in assay [9] was “inactive” in each case. For the same molecule, the Potency result in assay [10], in assay [11], in assay [20], in [12], in assay [14] and in assay [15] was “inactive” each time. Besides, the Potency entry in assay [16], in assay [17], in assay [18] and in assay [19] was “inactive” in each case. Also, the outcome in assay [3] was inactive. Further, the activity change, positive = activation in assay [6] is 2.75%. Also, the max response in [13] was 6.96%.

In the case of `CC(=O)[C@@]1(O)CC[C@H]2[C@@H]3C[C@H](C)C4=CC(=O)CC[C@]4(C)[C@H]3CC[C@@]21C`, the Potency result in [1], in assay [2], in [4], in assay [7], in assay [9] and in [10] was “inactive” each time. Besides, the Potency result in assay [11], in assay [12], in [14], in assay [15], in [16] and in [17] was “inactive” in each case. In addition, in [18], the Potency result is “inactive”. For the same molecule, in [3], the call was inactive. In addition, the Potency in assay [5] was 23.7 µM (active); in assay [13], 19 µM (active); in assay [19], 6.74 µM (active). The activity change, positive = activation in [6] is -36.6% [at 42.5 µM].
